Vif imaging = HIV Vif inhibition | HEK293T cells, Vif self-association by quenched fluorescence, imaging, 24 h | inhibition, % at 7.49 µM | actives 0.35% (n = 340,000) | AID 602346; in the data active means inhibition above about 50%, passing the limit was not always enough
H9c2 protect = modulators protecting cardiomyocytes from myocardial damage. H9c2 cardiomyocytes, H2O2 injury protection, ATPLite, 2 h. protection from H2O2 cell death, % at 20 µM. actives 0.63% (n = 360,000). AID 588492;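 active means compounds giving at least 50% protection of heart cells from peroxide-induced death in the single-dose screen, raw or plate-pattern-corrected value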
ARNT-TACC3 inh = disrupts binding between human ARNT and TACC3. AlphaScreen His-ARNT PAS-B/GST-TACC3 binding, luminescence; TACC3 fragment carries E629A point mutation. inhibition, % at 9.99 µM. actives 0.66% (n = 390,000);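 active means mean inhibition of replicates at least 50% and at least half of replicates each reaching 50%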
N-glyco inh = blocks N-linked glycosylation in D54 reporter cells | D54 ERlucT glycosylation luciferase reporter, 24 h; percent of 100 nM tunicamycin response | reporter increase, % at 12.5 µM | actives 0.23% (n = 360,000) | AID 588692;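 active means mean luciferase reporter signal, scaled so untreated is 0 and the glycosylation-blocking control 100, at or above a set limit in every replicate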;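 further: luciferase carries N-glycosylation sites so blocking glycosylation raises the light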
aDG glyco act = increases alpha dystroglycan glycosylation. Pro5-aDG cells, alpha-DG glycosylation AlphaScreen (IIH6); 0% Pro5, 100% B10-LARGE cell signal. activation, % at 10 µM. actives 0.22% (n = 360,000). AID 624168;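 active means activation of at least 8% versus controls, or a plate z-score of at least 8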;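 further: Pro5 are CHO cells carrying HIG-tagged alpha-DG that lacks glycosylation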
Hits are given with their value; . = inactive; / = not tested or not shown; + = active, no number. A selection: hits, their analogues and other compounds. The true share with any hit is near 1.7%.

SMILES	Vif imaging	H9c2 protect	ARNT-TACC3 inh	N-glyco inh	aDG glyco act
CC(=O)N1CCCCN2[C@@H](CO)[C@H](c3ccc(Br)cc3)[C@@H]2C1	/	/	.	/	/
O=C(Nc1cccc(C(=O)O)c1)/C(=C\c1ccc(F)cc1)NC(=O)c1ccco1	64	.	.	.	.
C[C@@H]1CCCCO[C@H](CN(C)S(=O)(=O)c2cn(C)cn2)[C@H](C)CN([C@@H](C)CO)C(=O)c2cc(NS(=O)(=O)c3ccc(F)cc3)ccc2O1	/	/	.	/	/
C/C(=N\NC(=O)C1CCCN(S(=O)(=O)c2ccccc2)C1)c1ccncc1 (configuration not stated)	.	.	.	.	.
COc1cccc(/C=C2\SC(=S)N(CCC(=O)N3CCCCC3)C2=O)c1	.	.	.	39	.
COc1ccc(-c2cnc3c(c2)C(=O)N([C@@H](C)CO)C[C@@H](C)[C@H](CN(C)Cc2cccnc2)O3)cc1	/	/	.	/	/
Cc1ccc(S(=O)(=O)N(C)C[C@H]2Oc3ccc(NC(=O)Nc4cccc5ccccc45)cc3CC(=O)N([C@@H](C)CO)C[C@H]2C)cc1	/	/	.	/	/
C[C@@H]1CCCCO[C@@H](CN(C)C(=O)C2CCCCC2)[C@H](C)CN([C@H](C)CO)C(=O)c2cc(N(C)C)ccc2O1	/	/	.	/	/
CCOC(=O)C1=C(C)NC(C)=C(C(=O)OC)C1c1cccc([N+](=O)[O-])c1 (configuration not stated)	135.0	.	.	.	.
COCC(=O)Nc1ccc2c(c1)OC[C@H](C)N(C(=O)COC)C[C@@H](C)[C@@H](OC)CN(C)C2=O	/	/	.	/	/
CCn1ncc(C2=NOC(C(=O)NCc3ccc(Cl)cc3)C2)c1C (configuration not stated)	.	.	.	36.2	.
O=C(Nc1ccc(N2CCCC2)cc1)C(Cl)c1ccccc1 (configuration not stated)	/	.	+	.	.
O=S(=O)(Nc1nc2ccccc2nc1NCc1ccco1)c1ccc(Cl)cc1	62	.	.	.	.
COc1ccc(CN(C)C[C@H]2OCCCC[C@@H](C)Oc3ccc(NC(=O)NC(C)C)cc3C(=O)N([C@@H](C)CO)C[C@@H]2C)cc1	/	/	.	/	/
CCCc1cn(CC[C@H]2CC[C@@H](NC(=O)Nc3ccc4c(c3)OCO4)[C@@H](CO)O2)nn1	/	/	.	/	/
Fc1ccc(C(CCNCc2ccccn2)c2ccc(Cl)cc2)cc1 (configuration not stated)	.	.	48	.	.
CN1/C(=C\C=Nc2ccc3ccccc3c2)C(C)(C)c2ccccc21	78	.	.	.	.
O=C(CN1CCOCC1)N[C@@H]1CC[C@H](CCNC(=O)C2CCCC2)O[C@H]1CO	/	/	.	/	/
CN(C)C(=O)C[C@H]1CC[C@H](NC(=O)C2CCC2)[C@H](CO)O1	/	/	.	/	/
C[C@@H]1CN([C@H](C)CO)C(=O)c2cccc(NC(=O)C3CCCCC3)c2O[C@@H]1CN(C)C(=O)Nc1ccc(C(F)(F)F)cc1	/	/	.	/	/
COc1cc2[nH]c(=S)nc(NCc3cccs3)c2cc1OC	.	.	.	.	.
CCc1nc2ccc(C(=O)Nc3cc(-c4ccccc4)ccc3OC)cn2c1N(C)Cc1nccs1	.	75.3	/	.	.
CC1CCN(Cc2c(C(=O)N/N=C/c3cc(Br)ccc3O)nnn2-c2nonc2N)CC1	53	64	/	.	.
O=C(Nc1ccccn1)C(=O)Nc1ccccn1	.	.	.	.	.
CO[C@@H]1CN(C)C(=O)c2ccc(NC(=O)c3ccc(F)cc3)cc2OC[C@H](C)NC[C@H]1C	/	/	.	/	/
SMILES	Vif imaging	H9c2 protect	ARNT-TACC3 inh	N-glyco inh	aDG glyco act
C[C@@H]1CN([C@@H](C)CO)C(=O)c2cc(NC(=O)Nc3ccc4c(c3)OCO4)ccc2O[C@@H](C)CCCCO[C@@H]1CN(C)C(=O)c1ccccc1	/	/	.	/	/
CCCCN1CC(COCc2ccccc2)Oc2cccc(OCCN3C(=O)[C@@H]4[C@H](C3=O)C3C=C[C@H]4C3)c2S1(=O)=O (some centres not stated)	.	71	.	.	.
COc1cccc(-c2cc(=O)[nH][nH]2)c1	.	.	.	.	.
COc1ccc(O)c(CNn2c(-c3ccc(Br)cc3)nc3ccccc3c2=O)c1	.	50	/	.	.
C[C@@H]1CN([C@@H](C)CO)C(=O)c2cccc(NC(=O)Nc3ccccc3)c2O[C@@H]1CN(C)Cc1ccc(-c2ccccc2)cc1	/	/	.	/	/
C/C(=N\NC(=O)c1cccnc1)c1ccc(OC2OCCOC2Oc2ccc(/C(C)=N/NC(=O)c3cccnc3)cc2)cc1 (configuration not stated)	.	53	.	.	.
COc1ccc(S(=O)(=O)Nc2ccc3c(c2)CC(=O)N([C@H](C)CO)C[C@H](C)[C@H](CN(C)S(=O)(=O)c2ccccc2)O3)cc1	/	/	.	/	/
CNC[C@H]1Oc2ncc(-c3ccc(C#N)cc3)cc2C(=O)N([C@@H](C)CO)C[C@H]1C	/	/	.	/	/
CNC[C@@H]1Oc2ccc(NC(=O)Nc3ccccc3)cc2CC(=O)N([C@@H](C)CO)C[C@H]1C	/	/	.	/	/
C[C@@H]1CCCCO[C@H](CN(C)Cc2ccc3c(c2)OCO3)[C@@H](C)CN([C@H](C)CO)C(=O)c2cc(NC(=O)Nc3ccc(C(F)(F)F)cc3)ccc2O1	/	/	.	/	/
COc1ccccc1CNC(=O)CCS(=O)(=O)c1ccc2c(c1)CCN2C(C)=O	.	.	.	.	5.3
C[C@@H]1CN([C@H](C)CO)S(=O)(=O)c2ccc(-c3ccccc3F)cc2O[C@@H]1CN(C)C(=O)C1CC1	/	/	.	/	/
CCC(ONc1ccccc1C(F)(F)F)(C(=O)NN(C)C)c1ccccc1 (configuration not stated)	.	53	.	.	.
Cc1cc(C)c2nc3nc(C)c(C)cc3c(N)c2c1	.	.	/	95.1	.
COc1ccc2c(C)c(Cl)c(=O)oc2c1	53	.	.	.	.
CO[C@H]1CN(C)C(=O)c2ccc(NC(=O)Nc3cccc(F)c3)cc2OC[C@@H](C)N(C(=O)Nc2c(C)noc2C)C[C@@H]1C	/	/	.	/	/
Cc1cc(NS(=O)(=O)c2ccc(Nc3nc(-c4ccc(C)c(C)c4)cs3)cc2)no1	.	.	.	.	.
COC(=O)c1cc2c(-c3ccccc3)cc3ccccn3c-2c1C(=O)OC	.	61.4	/	.	.
C[C@@H]1CN([C@H](C)CO)C(=O)c2cc(NS(C)(=O)=O)ccc2O[C@@H](C)CCCCO[C@H]1CN(C)C(=O)Nc1ccccc1	/	/	.	/	/
CCCCC(=O)NC(c1ccc(Cl)cc1)c1ccc2cccnc2c1O (configuration not stated)	.	.	.	.	.
CCCNC(=O)C[C@H]1CC[C@@H]2[C@H](COC[C@@H](O)CN2C(=O)CC)O1	/	/	.	/	/
CCCn1nc(C(=O)Nc2nc3ccccc3[nH]2)c2ccccc2c1=O	.	.	/	.	.
COc1cccc2cc(-c3nnc(SCC(=O)Nc4nc(C)cs4)n3C)oc12	.	69	.	.	.
CN(CC(=O)Nc1ccccc1Br)C(=O)Cn1[nH]c(=O)c2ccccc2c1=O	.	82.6	.	.	.
Cc1noc(C)c1NC(=O)Nc1ccc2c(c1)C(=O)N([C@@H](C)CO)C[C@@H](C)[C@@H](CN(C)S(=O)(=O)c1ccc(Cl)cc1)O2	/	/	.	/	/
Cc1ccc(S(=O)(=O)Nc2ccc3c(c2)C(=O)N([C@@H](C)CO)C[C@H](C)[C@@H](CN(C)C(=O)NC2CCCCC2)OCCCC[C@@H](C)O3)cc1	/	/	.	/	/
O=C(Nc1cccc(Cl)c1)N[C@H]1CC[C@@H](CCNC(=O)C2CC2)O[C@@H]1CO	/	/	.	/	/
COc1ccc(-c2nnc(NC(=O)C3=COCCO3)o2)cc1	.	.	46	.	.
CO[C@@H]1CC[C@H]2CCOc3c(C#N)cccc3C(=O)N(C)C[C@@H](C)C(=O)N(C)C[C@@H]1O2	/	/	.	/	/
COc1ccccc1/C=C\C(=O)NCC(=O)N/N=C/c1ccc(O)cc1O	.	52.5	54.2	.	.
